Among all 340,000 compounds or so, about 1,000 (0.29%) were called active. Rule as the data show it: inconclusive = inhibition above about 27% without an active follow-up result; inactive = below that. Not all results are given here. Potency and affinity values are given separately.

A short description of the assay: H1N1 influenza NS1A inhibitors, functional cell based assay (AID 504329). The note with it: percent inhibition, at 12.5 µM, stronger effect = higher value.
Regarding `CCc1nnc(NC(=O)c2cc(-c3ccncc3)nc3ccccc23)s1`, the inhibition (in general, the change of the read-out against control, counted positive when it falls) was -12.1% (inactive).
For `Cc1ccc(N(C(=O)c2csnn2)C(C(=O)NC(C)(C)C)c2cccnc2)cc1` (centres undefined), the inhibition is -8.33% (inactive).
The result for `CC1CN(c2ccc([N+](=O)[O-])c(NCCOc3ccccc3)c2)CCN1` (centres undefined) reads 4.39% (inactive); that for `CC1CN(c2ccc([N+](=O)[O-])c(NCCOc3ccc(Cl)cc3)c2)CC(C)N1` (centres undefined), 20.5% (inactive); that for `COCCN1C(=O)N[C@@H](CCc2ccccc2)[C@@H](C(=O)OC)[C@H]1C`, -8.6% (inactive).
For `COc1ccccc1NC(=O)CSc1nnc(CNC(=O)c2cccs2)o1` the value was -6.38% (inactive).
In the case of `O=C(Cn1cnc(S(=O)(=O)N2CCCCC2)c1)Nc1ccc(OC(F)(F)F)cc1`, the inhibition was 2.65% (inactive).
For `O=S(=O)(Nc1ccc2c(c1)OCCO2)c1c(F)cccc1F` the value was -2% (inactive).
For `NNc1nc(Nc2ccccc2)nc(Nc2ccccc2)n1`, the inhibition was -2.5% (inactive).
For `CNc1nc(Cl)nc(Nc2ccccc2)n1` the value was 6.99% (inactive).
For `O=C(CCS(=O)CCC(=O)NCc1ccccc1)NCc1ccccc1` the value was -7.22% (inactive).
In the case of `CCN1C(=O)/C(=C/C=C2\C=CN(CC)c3ccccc32)SC1=S`, the inhibition was 21% (inactive).
The result for `CCN1C(=O)/C(=C/C=C2/Sc3ccccc3N2CCO)SC1=S` reads 8.17% (inactive); that for `CC(=O)c1ccc(N2CCN(C(=O)Cc3n[nH]c(=O)c4ccccc34)CC2)cc1`, 2.74% (inactive); that for `COc1cccc(CN(C)C(=O)c2cccc(OCc3ccccc3)c2)c1`, 5.5% (inactive).
As for `Cc1cc(OC(C)C(=O)NCCN2CCOCC2)c2c(C)c(C)c(=O)oc2c1` (centres undefined), the inhibition was 2.99% (inactive).
Consider `COC(=O)/C(N=Nc1c(C)n(C)n(-c2ccccc2)c1=O)=C(\C)O`, for which the inhibition was 8.11% (inactive).
In the case of `CCOC(=O)/C(N=Nc1c(C)n(C)n(-c2ccccc2)c1=O)=C(/O)c1ccccc1`, the inhibition is 3.43% (inactive).
The result for `Cc1c(N=N/C(C(=O)Nc2ccccc2)=C(/O)c2ccccc2)c(=O)n(-c2ccccc2)n1C` reads 12.5% (inactive); that for `CC(=O)/C(N=Nc1c(C)n(C)n(-c2ccccc2)c1=O)=C(\C)O`, 1.66% (inactive).
For `CCOC(=O)CC(NC(=O)c1cc2cccc(OC)c2oc1=O)c1ccc(OC)cc1` (centres undefined) the value was -20.4% (inactive); for `COc1ccc(-n2c(=O)c3ccccc3n(CC(=O)NC3CCCCC3)c2=O)cc1OC`, 10.9% (inactive).
For `O=S(=O)(c1ccc(Cl)cc1)N1CCCC1c1cccnc1` (centres undefined) the value was -6.92% (inactive); for `COc1ccc(CNC(=O)C(OC(=O)c2ccco2)c2ccccc2F)cc1` (centres undefined), 4.89% (inactive); for `COc1cc(C(=O)NCc2nnc(SCC(=O)N3CCCCCC3)o2)cc(OC)c1OC`, 0.67% (inactive).
As to `CC[C@@]1(C(=O)OC)N[C@H](CN(C)S(=O)(=O)c2ccc(C(C)(C)C)cc2)[C@@H]2C(=O)N(Cc3ccccc3)C(=O)[C@@H]21`, the inhibition is -9.1% (inactive).
With `Cc1ccc(Nc2nc(N)nc(-c3oc4ccccc4c3C)n2)cc1`, the inhibition is -6.47% (inactive).
The result for `COc1cc(/C=N/NC(=O)C(=O)Nc2ccccn2)ccc1O` reads -6.98% (inactive); that for `Cc1cc(/C=N/NC(=O)C(=O)NCc2ccccn2)c(C)n1-c1ccccc1`, -2.44% (inactive).
Consider `O=C(NCc1ccccn1)C(=O)N/N=C/c1ccc2c(c1)OCO2`, for which the inhibition is -4.91% (inactive).
Regarding `O=C(Nc1ccccn1)C(=O)Nc1ccccn1`, the inhibition was -1.25% (inactive).
The result for `COc1ccc(-c2c(C)nc3c(-c4ccc(F)cc4)cnn3c2N)cc1` reads -14.5% (inactive); that for `COc1cc(C(=O)NC2=NCCS2)ccc1OCc1c(C)noc1C`, -1.34% (inactive).
For `O=C(CNC(=O)c1cccc(N2C(=O)c3ccccc3C2=O)c1)Nc1ccc(F)c(F)c1` the value was -11.5% (inactive).
The result for `Cc1c(O)c(CN2CCCC2)cc2c1oc(=O)c1ccccc12` reads -0.95% (inactive).
As for `COc1cccc(C(=O)Oc2c(CN3CCOCC3)cc(Cl)c3cccnc23)c1`, the inhibition is 4.96% (inactive).
As for `COc1cc(Br)cc(CN2CCN(c3ncccn3)CC2)c1O`, the inhibition was -10.6% (inactive).
For `COc1cc(Br)cc(CN2CCN(C)CC2)c1O` the value was 2.34% (inactive).
The result for `Cc1ccc2c(c1)N(CCC(=O)NC1CC1)C(=O)C(C)O2` (centres undefined) reads -4.26% (inactive).
The result for `COC(=O)c1cc(NC(=S)Nc2cc(Cl)cc(Cl)c2)cc(C(=O)OC)c1` reads -5.67% (inactive).
With `CN(Cc1ccc(F)cc1)C(=O)c1ccc(NC(=O)CC2SC(N3CCCC3)=NC2=O)cc1` (centres undefined), the inhibition was 9.52% (inactive).
For `Cc1ccc(OCc2nnc(SCC(=O)Nc3ncc(C)s3)o2)cc1`, the inhibition was -2.25% (inactive).
For `CCCC(=O)Nc1ccc(NC(=O)c2cccs2)cn1` the value was 20.7% (inactive); for `CN(C)c1ccc(CN(C)C2CCCCC2)cc1`, -7.34% (inactive); for `CN(C)c1ccc(CCc2ccc(N)cc2)cc1`, 14.3% (inactive).
As for `NC(N)=N/N=C/c1ccc(N(c2ccccc2)c2ccccc2)cc1`, the inhibition is -36.1% (inactive).
The result for `CCN(Cc1ccccc1)c1ccccc1` reads -3.09% (inactive); that for `Cc1cccc(C)c1NC(=S)N(CCN(C)C)C(C)c1ccccn1` (centres undefined), 10.7% (inactive); that for `Cc1ccc(C)c(NC(=S)N(CCN(C)C)C(C)c2ccccn2)c1` (centres undefined), 4.89% (inactive).
On to `Cc1cc(=O)[nH]c(SCC(=O)Nc2ccc(C)c(S(=O)(=O)N3CCCCC3)c2)n1`, for which the inhibition was 14% (inactive).
The result for `O=C(CNC(=O)c1ccco1)Nc1ccc2c(c1)OCCO2` reads 5.25% (inactive).
In the case of `COc1ccc(/C=C/C(=O)NC(=S)NNC(=O)c2c(-c3ccccc3)noc2C)cc1`, the inhibition is -5.37% (inactive).
With `Cc1[nH]c(=S)[nH]c(=O)c1CCOc1ccccc1`, the inhibition is 21.1% (inactive).
Regarding `O=C(N/N=C/c1cc(Cl)cc([N+](=O)[O-])c1O)c1cccc(S(=O)(=O)N2CCOCC2)c1`, the inhibition is 13% (inactive).
For `O=S(=O)(c1ccc(NC(=S)N/N=C/c2ccc(O)c(O)c2)cc1)N1CCOCC1` the value was 7.64% (inactive); for `NNC(=S)Nc1ccc(S(=O)(=O)N2CCOCC2)cc1`, -2.99% (inactive).
For `O=S(=O)(c1ccc(NC(=S)Nc2ccccc2)cc1)N1CCOCC1` the value was 1.71% (inactive).
In the case of `Cc1sc2ncnc(OCC(=O)NC(C)C(C)C)c2c1C` (centres undefined), the inhibition is 11.9% (inactive).
For `N/C(=N\[N+](=O)[O-])N1CCN(C(=O)OC2CCCC2)CC1` the value was 0.06% (inactive).

The values above are taken from PubChem BioAssay AID504329 (Southern Research Specialized Biocontainment Screening …, 2011).
